Test results as given in paper PMC7862700, “An all-to-all approach to the identification of sequence-specific readers for epigenetic DNA modifications on cytosine”.

Experiments:
Assay in all cases: DAPPL (digital affinity profiling via proximity ligation, sequencing); 10 mM Tris-HCl pH 7.5, 50 mM NaCl, 1 mM DTT, 4% glycerol, room temperature, 30 min; GST-TFs on glutathione beads, 16-mer random dsDNA library, 0.1% formaldehyde crosslink after washing; high values mean tight binding
[1] = target: T1, FEV (Homo sapiens, UniProt Q99581 1-238); conditions: protein: recombinant; tags: N-terminal GST; dsDNA, one strand shown
T1 sequence: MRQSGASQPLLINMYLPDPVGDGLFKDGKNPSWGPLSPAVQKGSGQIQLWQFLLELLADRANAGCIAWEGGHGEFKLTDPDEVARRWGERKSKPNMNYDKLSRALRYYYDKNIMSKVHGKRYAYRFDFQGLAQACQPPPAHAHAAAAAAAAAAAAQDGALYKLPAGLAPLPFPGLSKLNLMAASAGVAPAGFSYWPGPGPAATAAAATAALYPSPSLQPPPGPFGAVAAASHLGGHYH
Outline: (§1)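 Yeast served to express human transcription factors as GST fusions, which were then captured on glutathione beads and labelled with DNA barcodes. Pooled with a tag-only sample, they were incubated with 200 nmole of a 16-mer random double-stranded DNA library for 30 min at room temperature in Tris/NaCl/DTT/glycerol buffer, washed, crosslinked with 0.1% formaldehyde, ligated by proximity, amplified by PCR and sequenced. Dividing each hexamer's read frequency for a factor by its frequency for the tag-only sample gives the binding signal.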

[2] = target: ETV5 (Homo sapiens, UniProt P41161 1-510); conditions: protein: recombinant; tags: N-terminal GST; dsDNA, one strand shown
Sequence of ETV5 (P41161 whole entry): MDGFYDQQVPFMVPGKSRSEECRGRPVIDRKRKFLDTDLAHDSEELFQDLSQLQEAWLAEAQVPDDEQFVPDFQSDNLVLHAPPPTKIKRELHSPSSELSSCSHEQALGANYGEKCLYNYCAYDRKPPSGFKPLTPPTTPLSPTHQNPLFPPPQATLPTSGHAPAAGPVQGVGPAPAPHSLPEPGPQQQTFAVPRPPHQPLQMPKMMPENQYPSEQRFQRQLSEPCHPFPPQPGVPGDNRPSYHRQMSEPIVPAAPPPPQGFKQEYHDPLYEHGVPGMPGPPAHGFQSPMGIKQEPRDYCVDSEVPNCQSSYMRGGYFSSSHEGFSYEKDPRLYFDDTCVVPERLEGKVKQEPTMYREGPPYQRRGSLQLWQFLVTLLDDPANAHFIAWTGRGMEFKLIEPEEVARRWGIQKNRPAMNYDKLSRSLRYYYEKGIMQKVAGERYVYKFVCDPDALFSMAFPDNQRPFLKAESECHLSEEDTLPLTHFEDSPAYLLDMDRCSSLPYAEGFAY
Outline: as §1

[3] = target: HSF1 (Homo sapiens, UniProt Q00613 1-529); conditions: protein: recombinant; tags: N-terminal GST; chain copies: 3; dsDNA, one strand shown
Sequence of HSF1 (Q00613 whole entry): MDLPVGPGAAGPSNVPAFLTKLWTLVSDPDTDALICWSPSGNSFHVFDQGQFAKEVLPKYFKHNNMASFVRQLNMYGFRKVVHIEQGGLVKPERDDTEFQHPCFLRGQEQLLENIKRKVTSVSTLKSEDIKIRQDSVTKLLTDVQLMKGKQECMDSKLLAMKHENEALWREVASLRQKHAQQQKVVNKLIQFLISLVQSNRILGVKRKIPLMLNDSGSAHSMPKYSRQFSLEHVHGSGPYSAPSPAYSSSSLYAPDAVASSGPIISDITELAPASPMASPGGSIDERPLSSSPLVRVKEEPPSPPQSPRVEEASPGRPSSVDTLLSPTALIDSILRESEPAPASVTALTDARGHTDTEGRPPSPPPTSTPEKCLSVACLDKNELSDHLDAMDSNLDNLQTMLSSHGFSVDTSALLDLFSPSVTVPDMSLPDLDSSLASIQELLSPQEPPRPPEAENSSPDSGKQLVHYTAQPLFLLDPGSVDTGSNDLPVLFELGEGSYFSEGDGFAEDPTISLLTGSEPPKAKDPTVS
Outline: as §1

[4] = target: T2, SPIC (Homo sapiens, UniProt Q8N5J4 1-248); conditions: protein: recombinant; tags: N-terminal GST; dsDNA, one strand shown
T2 sequence: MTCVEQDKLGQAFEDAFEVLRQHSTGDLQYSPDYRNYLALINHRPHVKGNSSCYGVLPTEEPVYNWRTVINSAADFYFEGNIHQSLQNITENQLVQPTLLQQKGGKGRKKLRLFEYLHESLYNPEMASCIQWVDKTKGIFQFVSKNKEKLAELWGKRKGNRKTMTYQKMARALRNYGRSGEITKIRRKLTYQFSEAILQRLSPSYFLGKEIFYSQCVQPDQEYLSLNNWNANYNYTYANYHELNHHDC
Outline: as §1

[5] = target: ELF4 (Homo sapiens, UniProt Q99607 1-663); conditions: protein: recombinant; tags: N-terminal GST; dsDNA, one strand shown
Sequence of ELF4 (Q99607 whole entry): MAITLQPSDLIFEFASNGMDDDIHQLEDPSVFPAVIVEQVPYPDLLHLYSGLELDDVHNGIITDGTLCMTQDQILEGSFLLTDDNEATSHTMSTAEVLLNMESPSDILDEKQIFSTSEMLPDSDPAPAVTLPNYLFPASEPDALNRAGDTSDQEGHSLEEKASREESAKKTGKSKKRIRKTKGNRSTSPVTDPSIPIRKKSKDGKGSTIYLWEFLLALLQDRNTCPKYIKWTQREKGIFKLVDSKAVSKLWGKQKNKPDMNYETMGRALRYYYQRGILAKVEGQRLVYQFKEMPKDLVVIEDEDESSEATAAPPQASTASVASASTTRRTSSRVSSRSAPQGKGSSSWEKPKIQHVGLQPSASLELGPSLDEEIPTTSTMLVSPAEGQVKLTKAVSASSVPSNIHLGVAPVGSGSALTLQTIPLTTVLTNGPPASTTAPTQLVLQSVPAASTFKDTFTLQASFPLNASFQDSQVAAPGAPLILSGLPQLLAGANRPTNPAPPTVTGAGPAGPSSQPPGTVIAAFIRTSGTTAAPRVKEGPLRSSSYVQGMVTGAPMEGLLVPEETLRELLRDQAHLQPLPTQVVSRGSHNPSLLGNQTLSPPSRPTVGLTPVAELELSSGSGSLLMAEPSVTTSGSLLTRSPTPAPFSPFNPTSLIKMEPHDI
Outline: as §1

[6] = target: T3, ELK4 (Homo sapiens, UniProt P28324-2 1-405); conditions: protein: recombinant; tags: N-terminal GST; dsDNA, one strand shown
T3 sequence: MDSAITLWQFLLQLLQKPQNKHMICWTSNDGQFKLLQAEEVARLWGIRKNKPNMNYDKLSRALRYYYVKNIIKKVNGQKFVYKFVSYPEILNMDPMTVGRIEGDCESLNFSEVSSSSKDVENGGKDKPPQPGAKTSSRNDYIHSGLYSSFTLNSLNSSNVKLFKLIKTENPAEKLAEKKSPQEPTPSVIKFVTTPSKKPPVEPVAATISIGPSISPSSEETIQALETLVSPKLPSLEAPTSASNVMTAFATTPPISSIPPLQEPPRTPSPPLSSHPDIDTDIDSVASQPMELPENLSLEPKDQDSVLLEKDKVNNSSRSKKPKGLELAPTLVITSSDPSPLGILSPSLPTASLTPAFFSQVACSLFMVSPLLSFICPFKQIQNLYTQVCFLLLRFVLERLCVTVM
Outline: as §1

[7] = target: T4, ETV2 (Homo sapiens, UniProt O00321 1-342); conditions: protein: recombinant; tags: N-terminal GST; dsDNA, one strand shown
T4 sequence: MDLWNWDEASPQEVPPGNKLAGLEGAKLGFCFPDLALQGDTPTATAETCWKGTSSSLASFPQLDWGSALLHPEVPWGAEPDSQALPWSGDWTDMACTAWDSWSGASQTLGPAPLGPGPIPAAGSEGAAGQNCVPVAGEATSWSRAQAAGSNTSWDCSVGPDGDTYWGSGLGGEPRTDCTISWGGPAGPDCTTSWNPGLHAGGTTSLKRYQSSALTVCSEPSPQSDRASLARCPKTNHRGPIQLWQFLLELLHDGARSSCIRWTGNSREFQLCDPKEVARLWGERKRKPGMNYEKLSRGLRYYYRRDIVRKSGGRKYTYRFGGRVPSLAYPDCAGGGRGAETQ
Outline: as §1

[8] = target: T5, ELF3 (Homo sapiens, UniProt P78545 1-371); conditions: protein: recombinant; tags: N-terminal GST; dsDNA, one strand shown
T5 sequence: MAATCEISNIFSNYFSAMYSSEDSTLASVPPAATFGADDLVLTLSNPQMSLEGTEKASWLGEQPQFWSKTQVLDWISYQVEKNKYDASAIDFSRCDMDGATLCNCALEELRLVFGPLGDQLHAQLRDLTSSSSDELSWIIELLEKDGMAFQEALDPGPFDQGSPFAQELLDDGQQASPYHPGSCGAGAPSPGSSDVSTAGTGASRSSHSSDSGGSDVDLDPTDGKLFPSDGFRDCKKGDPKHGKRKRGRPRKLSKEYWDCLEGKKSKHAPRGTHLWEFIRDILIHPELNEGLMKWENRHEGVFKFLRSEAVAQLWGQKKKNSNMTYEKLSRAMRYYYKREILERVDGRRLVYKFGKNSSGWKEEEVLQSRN
Outline: as §1

[9] = target: CRX (Homo sapiens, UniProt O43186 1-299); conditions: protein: recombinant; tags: N-terminal GST; dsDNA, one strand shown
Sequence of CRX (O43186 whole entry): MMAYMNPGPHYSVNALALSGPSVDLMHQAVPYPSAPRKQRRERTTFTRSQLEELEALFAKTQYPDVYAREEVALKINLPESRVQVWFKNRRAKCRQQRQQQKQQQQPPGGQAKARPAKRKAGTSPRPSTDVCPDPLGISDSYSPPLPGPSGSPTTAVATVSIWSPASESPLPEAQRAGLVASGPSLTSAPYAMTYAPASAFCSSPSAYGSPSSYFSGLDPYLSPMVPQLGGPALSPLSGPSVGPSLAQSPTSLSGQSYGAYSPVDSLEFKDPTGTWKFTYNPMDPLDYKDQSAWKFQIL
Outline: as §1

[10] = target: ETV1 (Homo sapiens, UniProt P50549 1-477); conditions: protein: recombinant; tags: N-terminal GST; dsDNA, one strand shown
Sequence of ETV1 (P50549 whole entry): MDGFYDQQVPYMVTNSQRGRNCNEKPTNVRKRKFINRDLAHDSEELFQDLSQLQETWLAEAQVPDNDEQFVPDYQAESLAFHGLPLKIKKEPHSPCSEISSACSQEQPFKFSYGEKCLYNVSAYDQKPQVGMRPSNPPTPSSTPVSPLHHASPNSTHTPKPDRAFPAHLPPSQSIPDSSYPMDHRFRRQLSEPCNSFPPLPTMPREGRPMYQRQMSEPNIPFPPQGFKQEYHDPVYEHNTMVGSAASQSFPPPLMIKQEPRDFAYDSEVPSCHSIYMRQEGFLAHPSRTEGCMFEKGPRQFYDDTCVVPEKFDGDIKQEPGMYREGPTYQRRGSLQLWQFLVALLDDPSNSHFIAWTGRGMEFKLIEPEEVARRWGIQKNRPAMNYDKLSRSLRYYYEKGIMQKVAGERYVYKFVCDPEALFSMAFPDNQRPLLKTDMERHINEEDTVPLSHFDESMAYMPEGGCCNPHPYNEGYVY
Outline: as §1

[11] = target: T6, ERF (Homo sapiens, UniProt P50548 1-548); conditions: protein: recombinant; tags: N-terminal GST; dsDNA, one strand shown
T6 sequence: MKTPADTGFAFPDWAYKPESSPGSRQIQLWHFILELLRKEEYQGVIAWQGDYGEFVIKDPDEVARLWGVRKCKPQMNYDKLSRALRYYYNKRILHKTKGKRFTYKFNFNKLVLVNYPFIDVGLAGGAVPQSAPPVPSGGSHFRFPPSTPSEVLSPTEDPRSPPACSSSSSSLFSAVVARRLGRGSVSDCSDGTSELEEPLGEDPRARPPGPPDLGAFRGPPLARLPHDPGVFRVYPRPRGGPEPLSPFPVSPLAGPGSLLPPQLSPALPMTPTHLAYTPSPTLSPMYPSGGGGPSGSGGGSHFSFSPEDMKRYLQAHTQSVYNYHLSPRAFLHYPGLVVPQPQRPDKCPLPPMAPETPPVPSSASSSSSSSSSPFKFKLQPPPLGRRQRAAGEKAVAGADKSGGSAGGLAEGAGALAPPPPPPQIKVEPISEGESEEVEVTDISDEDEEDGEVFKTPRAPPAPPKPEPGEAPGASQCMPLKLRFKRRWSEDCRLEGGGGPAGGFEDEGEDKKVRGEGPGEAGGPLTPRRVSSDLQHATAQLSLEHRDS
Outline: as §1

[12] = target: T7, ETV3L (Homo sapiens, UniProt Q6ZN32 1-361); conditions: protein: recombinant; tags: N-terminal GST; dsDNA, one strand shown
T7 sequence: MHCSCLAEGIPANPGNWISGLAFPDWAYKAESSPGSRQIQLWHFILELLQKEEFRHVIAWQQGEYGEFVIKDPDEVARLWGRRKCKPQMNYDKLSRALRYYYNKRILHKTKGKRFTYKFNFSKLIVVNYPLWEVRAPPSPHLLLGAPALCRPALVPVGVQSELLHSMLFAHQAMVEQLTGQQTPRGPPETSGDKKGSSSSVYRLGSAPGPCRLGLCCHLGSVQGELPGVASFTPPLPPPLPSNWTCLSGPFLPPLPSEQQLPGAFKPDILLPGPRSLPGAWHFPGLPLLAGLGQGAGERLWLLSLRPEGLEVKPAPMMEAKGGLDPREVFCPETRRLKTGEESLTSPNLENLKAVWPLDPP
Outline: as §1

[13] = target: T8, ETS2 (Homo sapiens, UniProt P15036 1-469); conditions: protein: recombinant; tags: N-terminal GST; dsDNA, one strand shown
T8 sequence: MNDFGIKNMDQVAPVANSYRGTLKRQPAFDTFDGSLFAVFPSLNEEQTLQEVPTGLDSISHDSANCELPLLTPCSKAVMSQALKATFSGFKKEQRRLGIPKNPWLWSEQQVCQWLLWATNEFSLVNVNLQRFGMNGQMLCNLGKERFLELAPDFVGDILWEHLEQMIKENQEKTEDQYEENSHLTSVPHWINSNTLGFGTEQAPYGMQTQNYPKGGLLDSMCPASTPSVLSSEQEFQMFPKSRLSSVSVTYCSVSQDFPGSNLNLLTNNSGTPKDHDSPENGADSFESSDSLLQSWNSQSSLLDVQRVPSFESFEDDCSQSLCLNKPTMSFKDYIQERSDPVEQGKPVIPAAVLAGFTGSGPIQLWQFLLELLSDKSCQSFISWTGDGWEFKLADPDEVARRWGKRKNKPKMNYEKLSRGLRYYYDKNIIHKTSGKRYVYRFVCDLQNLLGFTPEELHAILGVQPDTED
Outline: as §1

[14] = target: T9, SPDEF (Homo sapiens, UniProt O95238 1-335); conditions: protein: recombinant; tags: N-terminal GST; dsDNA, one strand shown
T9 sequence: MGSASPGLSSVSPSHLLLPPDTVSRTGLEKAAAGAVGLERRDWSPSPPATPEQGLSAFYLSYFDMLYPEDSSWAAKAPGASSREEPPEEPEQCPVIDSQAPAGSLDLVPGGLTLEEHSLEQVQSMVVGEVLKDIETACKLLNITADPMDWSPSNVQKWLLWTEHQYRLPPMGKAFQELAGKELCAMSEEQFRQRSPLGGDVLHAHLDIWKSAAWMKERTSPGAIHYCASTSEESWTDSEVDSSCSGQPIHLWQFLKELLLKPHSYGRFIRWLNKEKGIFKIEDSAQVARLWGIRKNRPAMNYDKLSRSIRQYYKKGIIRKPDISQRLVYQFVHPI
Outline: as §1

[15] = target: T10, ETV7 (Homo sapiens, UniProt Q9Y603 1-341); conditions: protein: recombinant; tags: N-terminal GST; dsDNA, one strand shown
T10 sequence: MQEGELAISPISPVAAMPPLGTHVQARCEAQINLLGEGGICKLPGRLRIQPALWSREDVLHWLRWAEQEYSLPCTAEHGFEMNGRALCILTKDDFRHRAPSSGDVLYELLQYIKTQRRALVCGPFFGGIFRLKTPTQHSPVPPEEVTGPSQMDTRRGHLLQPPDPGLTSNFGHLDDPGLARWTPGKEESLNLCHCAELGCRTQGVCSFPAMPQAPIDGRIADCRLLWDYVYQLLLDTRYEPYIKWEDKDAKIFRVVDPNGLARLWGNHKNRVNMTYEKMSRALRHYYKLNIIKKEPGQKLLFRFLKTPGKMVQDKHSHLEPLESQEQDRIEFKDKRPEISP
Outline: as §1

[16] = target: T11, ELF5 (Homo sapiens, UniProt Q9UKW6-2 1-255); conditions: protein: recombinant; tags: N-terminal GST; dsDNA, one strand shown
T11 sequence: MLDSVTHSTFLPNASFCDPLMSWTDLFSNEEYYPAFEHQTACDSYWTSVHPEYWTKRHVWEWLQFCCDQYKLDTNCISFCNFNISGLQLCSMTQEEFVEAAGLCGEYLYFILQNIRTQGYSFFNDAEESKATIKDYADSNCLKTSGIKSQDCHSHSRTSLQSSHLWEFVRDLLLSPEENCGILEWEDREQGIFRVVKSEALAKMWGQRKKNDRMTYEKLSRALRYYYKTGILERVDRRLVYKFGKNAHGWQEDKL
Outline: as §1

[17] = target: T12, ETV3 (Homo sapiens, UniProt P41162-2 1-143); conditions: protein: recombinant; tags: N-terminal GST; dsDNA, one strand shown
T12 sequence: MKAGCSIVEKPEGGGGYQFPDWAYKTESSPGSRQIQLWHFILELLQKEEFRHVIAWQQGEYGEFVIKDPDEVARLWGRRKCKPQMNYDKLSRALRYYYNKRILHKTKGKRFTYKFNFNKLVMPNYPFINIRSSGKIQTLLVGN
Outline: as §1

[18] = target: ETV6 (Homo sapiens, UniProt P41212 1-452); conditions: protein: recombinant; tags: N-terminal GST; dsDNA, one strand shown
Sequence of ETV6 (P41212 whole entry): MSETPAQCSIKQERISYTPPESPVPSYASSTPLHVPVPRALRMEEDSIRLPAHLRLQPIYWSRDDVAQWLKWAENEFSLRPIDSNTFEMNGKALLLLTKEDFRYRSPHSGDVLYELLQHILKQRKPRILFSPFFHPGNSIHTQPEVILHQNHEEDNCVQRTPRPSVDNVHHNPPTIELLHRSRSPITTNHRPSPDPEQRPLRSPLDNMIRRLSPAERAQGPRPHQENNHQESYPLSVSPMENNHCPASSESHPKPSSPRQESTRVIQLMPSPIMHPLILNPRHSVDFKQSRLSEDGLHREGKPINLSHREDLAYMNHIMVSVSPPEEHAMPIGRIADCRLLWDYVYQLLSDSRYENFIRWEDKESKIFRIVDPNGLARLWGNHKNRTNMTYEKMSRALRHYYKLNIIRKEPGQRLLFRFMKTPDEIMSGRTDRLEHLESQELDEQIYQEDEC
Outline: as §1

Sequence: CTATAT
- binding signal [1]: 1.44 fold enrichment (6-mer frequency, TF over GST control)
- binding signal [2]: 1.41 fold enrichment (6-mer frequency, TF over GST control)
- binding signal [3]: 1.23 fold enrichment (6-mer frequency, TF over GST control)
- binding signal [4]: 1.47 fold enrichment (6-mer frequency, TF over GST control)
- binding signal [5]: 1.41 fold enrichment (6-mer frequency, TF over GST control)
- binding signal [6]: 1.71 fold enrichment (6-mer frequency, TF over GST control)
- binding signal [7]: 1.22 fold enrichment (6-mer frequency, TF over GST control)
- binding signal [8]: 1.33 fold enrichment (6-mer frequency, TF over GST control)
- binding signal [9]: 1.3 fold enrichment (6-mer frequency, TF over GST control)
- binding signal [10]: 1.39 fold enrichment (6-mer frequency, TF over GST control)
- binding signal [11]: 1.48 fold enrichment (6-mer frequency, TF over GST control)
- binding signal [12]: 1.4 fold enrichment (6-mer frequency, TF over GST control)
- binding signal [13]: 1.54 fold enrichment (6-mer frequency, TF over GST control)
- binding signal [14]: 1.51 fold enrichment (6-mer frequency, TF over GST control)
- binding signal [15]: 1.41 fold enrichment (6-mer frequency, TF over GST control)
- binding signal [16]: 1.4 fold enrichment (6-mer frequency, TF over GST control)
- binding signal [17]: 1.5 fold enrichment (6-mer frequency, TF over GST control)
- binding signal [18]: 1.43 fold enrichment (6-mer frequency, TF over GST control)
